# Data published in the OligoGym collection.
# Columns and labels:
# Assay in all cases: pooled miR-30 sensor sort-seq; sequence = guide strand
# Settings in all cases: shRNA
# FOXK1 = target: FOXK1
# FNTB = target: FNTB
# FOXN4 = target: FOXN4
# Further: reference of the scale not given here.
sequence,measurement,setting,value
TTGGGTCGCAAGGAGCTGCAAA,sensor-assay potency score (higher = more potent),FOXK1,-0.645
TAAACTGTTCGTGGGAACCGCA,sensor-assay potency score (higher = more potent),FOXK1,-0.882
TTGTCGAAGGCCTCTTTTCAGA,sensor-assay potency score (higher = more potent),FNTB,-1.02
TTCAAAGAGAGGTTGTGCCGGA,sensor-assay potency score (higher = more potent),FOXK1,0.647
AAGAACTGAAGACCTCTTGGAT,sensor-assay potency score (higher = more potent),FNTB,-0.153
TTGCCATCTGCTGCAGCCGAGG,sensor-assay potency score (higher = more potent),FOXN4,-1.85
